Assay results taken from PubChem BioAssay (EPA / NIEHS).
Records with an inconclusive call do not appear. Activity calls are given as the source filed them. How the source made its calls, unless noted: active means hit-call score of the fitted dose curve at least 0.9, where 1 is the maximum; inactive means score below 0.9.

What was measured:
[1] = read-out: Nuclear factor erythroid 2-related factor 2 (Homo sapiens) (UniProt Q16236); assay: LTEA_HepaRG_NFE2L2: Life Technologies and Expression Analysis (LTEA) Assay for Nuclear factor erythroid 2-related factor 2 (NFE2L2) Transcription Factor using HepaRG (AID 2283527); details: mRNA level, 48 h; actives raise or lower the signal;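 further: TaqMan qRT-PCR transcript level normalised to ACTB GAPDH and POLR2A housekeeping genes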
Outline: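 HepaRG, 48 h dosing, 8-pt half-log series from 100 uM in 0.5% DMSO, duplicates. Read-out: NFE2L2 mRNA by qRT-PCR (ACTB/GAPDH/POLR2A normalization). Bidirectional curve fit vs DMSO baseline.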

[2] = read-out: succinate dehydrogenase complex iron sulfur subunit B (SDHB), SDHB (gene 6390); assay: LTEA_HepaRG_SDHB: Life Technologies and Expression Analysis (LTEA) Assay for succinate dehydrogenase complex iron sulfur subunit B (SDHB) using HepaRG (AID 2283528); details: mRNA level, 48 h; actives raise or lower the signal
Outline: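 HepaRG, 48 h exposure, 8-pt half-log series from 100 uM in 0.5% DMSO, duplicates. Readout: SDHB mRNA by Fluidigm qRT-PCR vs housekeeping genes; bidirectional fit relative to DMSO.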

[3] = read-out: Signal transducer and activator of transcription 3 (Homo sapiens) (UniProt P40763); assay: LTEA_HepaRG_STAT3: Life Technologies and Expression Analysis (LTEA) Assay for Signal transducer and activator of transcription (STAT3) using HepaRG (AID 2283529); details: mRNA level, 48 h; actives raise or lower the signal
Outline: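 HepaRG, 48 h exposure, 8-pt half-log series (top 100 uM), 0.5% DMSO vehicle, duplicates. Readout: STAT3 transcript by Fluidigm qRT-PCR, housekeeping-normalized; bidirectional fit vs DMSO baseline.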

[4] = read-out: solute carrier (SLCO1B1), SLCO1B1 (gene 10599); assay: LTEA_HepaRG_SLCO1B1: Life Technologies and Expression Analysis (LTEA) Assay for solute carrier (SLCO1B1) using HepaRG (AID 2283530); details: mRNA level, 48 h; actives raise or lower the signal
Outline: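 Gain or loss of SLCO1B1 mRNA is fitted against the 0.5% DMSO vehicle in human HepaRG liver cells treated 48 h at up to 100 uM in half-log steps. Expression comes from qRT-PCR normalized to endogenous controls.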

[5] = read-out: sulfotransferase 2A1 (SULT2A1), SULT2A1 (gene 6822); assay: LTEA_HepaRG_SULT2A1: Life Technologies and Expression Analysis (LTEA) Assay for sulfotransferase 2A1 (SULT2A1) using HepaRG (AID 2283531); details: mRNA level, 48 h; actives raise or lower the signal
Outline: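 Cells were plated and cultured 48 h, switched to serum-free induction medium, then dosed in duplicate for 48 h (8 concentrations, max 100 uM). RNA was isolated and SULT2A1 expression measured by qRT-PCR; gain or loss of signal fitted relative to DMSO.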

[6] = read-out: Transforming Growth Factor (TGFA), TGFA (gene 7039); assay: LTEA_HepaRG_TGFA: Life Technologies and Expression Analysis (LTEA) Assay for Transforming Growth Factor (TGFA) using HepaRG (AID 2283532); details: mRNA level, 48 h; actives raise or lower the signal
Outline: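 qRT-PCR read-out of TGFA transcript, normalized to three housekeeping genes, fitted bidirectionally against 0.5% DMSO baseline. Human HepaRG cultures received chemicals for 48 h at eight half-log concentrations, top 100 uM.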

[7] = read-out: Transforming Growth Factor (TGFB1), TGFB1 (gene 7040); assay: LTEA_HepaRG_TGFB1: Life Technologies and Expression Analysis (LTEA) Assay for Transforming Growth Factor (TGFB1) Transporter using HepaRG (AID 2283533); details: mRNA level, 48 h; actives raise or lower the signal
Outline: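 Expression change of TGFB1 in human HepaRG cells is measured after a 48 h chemical exposure, up to 100 uM in 0.5% DMSO vehicle. Curves are fitted in both directions relative to the DMSO baseline.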

[8] = read-out: TIMP1, TIMP1 (gene 7076); assay: LTEA_HepaRG_TIMP1: Life Technologies and Expression Analysis (LTEA) Assay for TIMP1 using HepaRG (AID 2283534); details: mRNA level, 48 h; actives raise or lower the signal
Outline: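 We dosed human liver HepaRG cultures for 48 hours with up to 100 uM test chemical and measured TIMP1 expression by qRT-PCR. Activity in either direction is fitted relative to the 0.5% DMSO vehicle.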

[9] = read-out: Tumor necrosis factor receptor 1 (TNFRSF1A), TNFRSF1A (gene 7132); assay: LTEA_HepaRG_TNFRSF1A: Life Technologies and Expression Analysis (LTEA) Assay for Tumor necrosis factor receptor 1 (TNFRSF1A) using HepaRG (AID 2283535); details: mRNA level, 48 h; actives raise or lower the signal
Outline: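 Expression of TNFRSF1A in human HepaRG liver cells was measured by qRT-PCR 48 h after chemical dosing (maximum 100 uM). Bidirectional curve fitting used 0.5% DMSO as baseline.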

[10] = read-out: Thyroid Hormone Responsive (THRSP), THRSP (gene 7069); assay: LTEA_HepaRG_THRSP: Life Technologies and Expression Analysis (LTEA) Assay for Thyroid Hormone Responsive (THRSP) using HepaRG (AID 2283536); details: mRNA level, 48 h; actives raise or lower the signal
Outline: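 qRT-PCR read-out (Fluidigm TaqMan), housekeeping-normalized (ACTB/GAPDH/POLR2A). HepaRG, 48 h chemical exposure, 8-pt half-log series from 100 uM in 0.5% DMSO, duplicates. Bidirectional curve fit vs 0.5% DMSO baseline.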

[11] = read-out: Cellular tumor antigen p53 (Homo sapiens) (UniProt P04637); assay: LTEA_HepaRG_TP53: Life Technologies and Expression Analysis (LTEA) Assay for Tumor Protein P53 (TP53) using HepaRG (AID 2283537); details: mRNA level, 48 h; actives raise or lower the signal
Outline: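 HepaRG, 48 h exposure, top 100 uM, half-log 8-point, 0.5% DMSO vehicle, duplicates. Read: TP53 mRNA by TaqMan qRT-PCR, normalised to ACTB/GAPDH/POLR2A; bidirectional fit vs DMSO.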

[12] = read-out: UDP glucuronosyltransferase (UGT1A1), UGT1A1 (gene 54658); assay: LTEA_HepaRG_UGT1A1: Life Technologies and Expression Analysis (LTEA) Assay for UDP glucuronosyltransferase (UGT1A1) using HepaRG (AID 2283538); details: mRNA level, 48 h; actives raise or lower the signal
Outline: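 Cells are plated, cultured 48 h, switched to serum-free induction medium, then dosed 48 h at eight concentrations (max 100 uM, 0.5% DMSO). RNA is isolated and UGT1A1 expression measured by qRT-PCR; changes versus DMSO are fitted in both directions.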

[13] = read-out: UDP glucuronosyltransferase (UGT1A6), UGT1A6 (gene 54578); assay: LTEA_HepaRG_UGT1A6: Life Technologies and Expression Analysis (LTEA) Assay for UDP glucuronosyltransferase (UGT1A6) using HepaRG (AID 2283539); details: mRNA level, 48 h; actives raise or lower the signal
Outline: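 Endpoint is UGT1A6 transcript induction or loss in a human liver cell line, quantified by TaqMan qRT-PCR 48 h after dosing. Concentrations ran from 100 uM downward in half-log steps in 0.5% DMSO; activity was fitted in both directions versus vehicle.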

[14] = LTEA_HepaRG_LDH_cytotoxicity: Cytotoxicity Assessment in the Life Technologies and Expression Analysis (LTEA) Assay (AID 2283563; active means hit-call score of the fitted dose curve at least 0.9, where 1 is the maximum)
Outline: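 Human HepaRG hepatic cells are treated with test chemicals for 48 h at up to 100 uM in 0.5% DMSO. Cytotoxicity is scored from medium LDH against the vehicle control.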

[15] = ATG_XTT_Cytotoxicity: Cytotoxicity Assessment in the Attagene TRANS-FACTORIAL HepG2 Assay (AID 2283584; active means hit-call score of the fitted dose curve at least 0.9, where 1 is the maximum)
Outline: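 Transfect HepG2 with GAL4-UAS reporter units, dose compound, incubate 24 h, then measure viable cell number by XTT. Fit concentration response against DMSO baseline.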

[16] = TOX21_p53_BLA_p2_viability: Viability Assessment in the Tox21 HCT-116 p53 Agonism Beta-lactamase Assay, Phase 2 (AID 2283591; active means hit-call score of the fitted dose curve at least 0.9, where 1 is the maximum;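 further: compound exposure lasted 16 h at 37 °C; actives lower the ATP signal meaning cytotoxicity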)
Outline: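 HCT116 p53-bla cells, 4000/well, dosed after 5 h plating (217-fold dilution of DMSO stocks) and incubated 16 h at 37C. Viability taken as cellular ATP by CellTiter-Glo luminescence after 30 min RT; signal loss marks cytotoxicity.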

[17] = target: Cellular tumor antigen p53 (Homo sapiens) (UniProt P04637); assay: TOX21_p53_BLA_p3_ratio: Tox21 HCT-116 p53 Agonism Beta-lactamase Assay, Ratio, Phase 3 (AID 2283596; active means hit-call score of the fitted dose curve at least 0.9, where 1 is the maximum)
Sequence of Cellular tumor antigen p53 (Homo sapiens) (P04637 whole entry, looked up): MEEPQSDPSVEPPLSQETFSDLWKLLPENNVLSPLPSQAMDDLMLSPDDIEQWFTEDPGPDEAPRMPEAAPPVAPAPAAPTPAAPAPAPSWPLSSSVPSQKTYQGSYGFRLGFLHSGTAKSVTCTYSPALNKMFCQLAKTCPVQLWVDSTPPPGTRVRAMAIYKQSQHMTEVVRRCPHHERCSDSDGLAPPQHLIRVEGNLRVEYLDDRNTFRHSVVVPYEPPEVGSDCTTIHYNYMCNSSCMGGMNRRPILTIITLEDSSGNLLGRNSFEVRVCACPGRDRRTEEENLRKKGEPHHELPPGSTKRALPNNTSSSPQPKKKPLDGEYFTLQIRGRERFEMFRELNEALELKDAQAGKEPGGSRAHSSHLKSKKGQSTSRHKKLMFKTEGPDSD
Outline: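 Cells were seeded at 4000/well, rested 5 h at 37C, then dosed with DMSO compound solutions (217-fold dilution) for 16 h. CCF4-AM substrate was loaded for 2 h at room temperature, and the 460/530 nm emission ratio was fitted for gain of signal versus DMSO.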

[18] = read-out: X-box binding protein 1 (XBP1), XBP1 (gene 7494); assay: LTEA_HepaRG_XBP1: Life Technologies and Expression Analysis (LTEA) Assay for X-box binding protein 1 (XBP1) using HepaRG (AID 2283540); details: mRNA level, 48 h; actives raise or lower the signal
Outline: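 Human HepaRG monolayers receive test chemical for 48 h across an eight-point half-log series starting at 100 uM. XBP1 mRNA gain or loss is scored against DMSO by qRT-PCR.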

[19] = TOX21_p53_BLA_p3_viability: Viability Assessment in the Tox21 HCT-116 p53 Agonism Beta-lactamase Assay, Phase 3 (AID 2283593; active means hit-call score of the fitted dose curve at least 0.9, where 1 is the maximum;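 further: cells exposed to compound for 16 h before reading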)
Outline: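 HCT116 cells, 4000/well, dosed 5 h after plating by pin transfer (217-fold dilution from DMSO stock) and incubated 16 h at 37C, 5% CO2. Viability read as ATP luminescence with CellTiter-Glo after 30 min at room temperature.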

[20] = target: Cellular tumor antigen p53 (Homo sapiens) (UniProt P04637); assay: TOX21_p53_BLA_p2_ratio: Tox21 HCT-116 p53 Agonism Beta-lactamase Assay, Ratio, Phase 2 (AID 2283592; active means hit-call score of the fitted dose curve at least 0.9, where 1 is the maximum)
Outline: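 Cleaved-to-uncleaved substrate ratio (460 vs 530 nm) measured in HCT116 cells with an inducible beta-lactamase reporter linked to p53 activity. Compounds incubated 16 h at 37C before 2 h room-temperature CCF4-AM loading.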

Measured: AC50

Sequence of Signal transducer and activator of transcription 3 (Homo sapiens) (P40763 whole entry, looked up): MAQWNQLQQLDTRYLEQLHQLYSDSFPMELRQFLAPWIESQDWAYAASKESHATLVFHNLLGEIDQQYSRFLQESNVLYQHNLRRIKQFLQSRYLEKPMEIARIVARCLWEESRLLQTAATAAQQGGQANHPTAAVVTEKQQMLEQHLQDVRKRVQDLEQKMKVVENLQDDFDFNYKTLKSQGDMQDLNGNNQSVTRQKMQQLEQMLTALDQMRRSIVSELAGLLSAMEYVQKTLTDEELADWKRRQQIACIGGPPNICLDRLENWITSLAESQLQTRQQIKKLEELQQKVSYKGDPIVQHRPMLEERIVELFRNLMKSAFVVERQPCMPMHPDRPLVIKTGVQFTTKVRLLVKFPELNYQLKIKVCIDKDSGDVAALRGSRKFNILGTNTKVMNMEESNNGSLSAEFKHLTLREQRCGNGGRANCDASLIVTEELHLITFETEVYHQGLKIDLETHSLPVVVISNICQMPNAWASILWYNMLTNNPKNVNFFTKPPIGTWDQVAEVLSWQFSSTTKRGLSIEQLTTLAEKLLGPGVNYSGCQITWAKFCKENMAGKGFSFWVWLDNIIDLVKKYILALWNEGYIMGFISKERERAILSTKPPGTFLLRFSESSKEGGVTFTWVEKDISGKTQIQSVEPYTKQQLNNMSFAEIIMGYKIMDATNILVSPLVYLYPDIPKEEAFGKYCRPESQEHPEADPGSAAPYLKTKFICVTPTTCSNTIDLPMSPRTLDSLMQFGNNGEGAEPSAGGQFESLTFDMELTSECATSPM
Sequence of Nuclear factor erythroid 2-related factor 2 (Homo sapiens) (Q16236 whole entry, looked up): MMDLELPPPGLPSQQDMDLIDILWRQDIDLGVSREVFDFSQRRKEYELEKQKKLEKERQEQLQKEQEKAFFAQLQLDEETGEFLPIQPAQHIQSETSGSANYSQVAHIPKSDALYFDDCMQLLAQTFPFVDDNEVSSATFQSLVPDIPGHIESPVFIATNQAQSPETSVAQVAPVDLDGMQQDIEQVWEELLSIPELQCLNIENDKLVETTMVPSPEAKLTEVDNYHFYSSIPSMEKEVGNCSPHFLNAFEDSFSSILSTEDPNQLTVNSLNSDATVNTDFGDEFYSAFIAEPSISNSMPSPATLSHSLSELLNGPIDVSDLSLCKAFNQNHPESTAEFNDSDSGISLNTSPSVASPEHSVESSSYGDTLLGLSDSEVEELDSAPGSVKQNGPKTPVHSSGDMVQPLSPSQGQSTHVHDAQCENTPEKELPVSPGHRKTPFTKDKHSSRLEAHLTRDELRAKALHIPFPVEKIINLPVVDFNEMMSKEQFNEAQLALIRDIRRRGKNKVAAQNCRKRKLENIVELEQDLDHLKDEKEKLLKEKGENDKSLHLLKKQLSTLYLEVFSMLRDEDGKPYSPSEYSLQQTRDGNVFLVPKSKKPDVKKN

O=c1c(-c2ccc(O)cc2)coc2cc(O)ccc12
not listed: [18] | [19] | [20]
inactive: all other assays above

CN(C)C=O
not listed: [16] | [20]
inactive: all other assays above

CCCCC(CC)COC(=O)CCCCC(=O)OCC(CC)CCCC (stereo unspecified)
not listed: [5] | [20]
inactive: all other assays above

c1ccc2cc3c(ccc4ccccc43)cc2c1
active: [3] 8.31 µM | [4] 8.09 µM | [8] 10.2 µM | [10] 5.27 µM | [12] 4.24 µM | [18] 17.2 µM
not listed: [5] | [19]
inactive: all other assays above
